Source: PubChem BioAssay (National Center for Advancing Translational Sciences (NCATS))
Rows were chosen to be rich in hits. Some 11% of all compounds tested hit in one or more screens of this group.
Pf growth 96h = P. falciparum growth inhibition at 96 hours. P. falciparum luciferase reporter growth, 96 h. hit rate 6.9% among 320,000. Potency, µM (top dose mostly 28.7 µM), for the others: top-dose activity change, negative = inhibition, hits mostly inhibitors. AID 504834; note: % is set by controls: 0 for no effect and ±100 for the full control effect
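P. falciparum expressing integrated firefly luciferase grown in erythrocytes (2% hematocrit, 0.05% parasitemia final) with compounds for 96 hours at 37 C, 5% CO2. Growth inhibition read as loss of luminescence after adding luciferase detection reagent.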
NS1 inh = inhibitors of influenza NS1 protein function. AID 2326. Potency, µM (doses to about 46.1 µM), without a hit: at the highest dose activity, positive = more growth. hit rate 0.4% among 270,000; calls by dose curve; note: actives are rising curves; nearly all actives have a fitted effect of over 50% in size
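In this qHTS, NS1 from influenza A is expressed in budding yeast, where it slows growth. Cells are switched from glucose to 2% galactose medium (pH 6.0, -URA), treated with compound, and growth recovery is read at OD600.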
Pf growth 48h = inhibits P. falciparum growth in the first generation, 48 h. Potency, µM (highest dose often 28.7 µM), inactives show at the top dose activity change, negative = inhibition, most hits filed as inhibitors. hit rate 5.9% among 310,000. P. falciparum luciferase growth in erythrocytes, 48 h; note: % is set by controls: 0 for no effect and ±100 for the full control effect
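Compounds are pin-transferred into medium, infected erythrocytes (2% hematocrit, 0.1% parasitemia final) are added, and plates sit one parasite generation at 37 C in 5% CO2. Detection reagent is then added and luminescence measured.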
VACV mCherry inh = inhibitors of vaccinia virus infection (mCherry reporter signal). Vaccinia virus mCherry reporter infection, fluorescence. Potency, µM (doses to about 36.5 µM), for inactives: top-dose activity change, negative = inhibition, usual class: inhibitors. hit rate 0.63% among 310,000. AID 720579; calls by dose curve; tested in A549 cells; note: % is set by controls: 0 for no effect and ±100 for the full control effect; nearly all actives have a fitted effect of over 35% in size
Vaccinia Venus = inhibitors of vaccinia virus (Venus reporter) | hit rate 0.46% among 330,000 | AID 720580 | Potency, µM (highest dose often 36.5 µM), for inactives: at the top dose activity change, negative = inhibition, actives largely listed as inhibitors | Vaccinia virus Venus reporter expression, fluorescence; calls by dose curve; tested in A549 cells; note: % is set by controls: 0 for no effect and ±100 for the full control effect; nearly all actives have a fitted effect of over 30% in size
HCV inh = HCV inhibition; Huh7.5.1 HCVcc-Cre infection, luciferase reporter, 44 h; Potency, µM (top dose mostly 41.8 µM), for the others: top-dose activity change, negative = inhibition, usual class: inhibitors; hit rate 3.4% among 340,000; note: % is set by controls: 0 for no effect and ±100 for the full control effect
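Infectious HCV cell culture screen: compound-treated cells (1,000/well, pre-plated 4 h) are infected with HCVcc-Cre at roughly 0.5 moi and grown 44 h. Infection is quantified by luciferase signal after 15 min substrate incubation at room temperature.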
An asterisk follows results filed as active; i = inactive; ? = inconclusive; / = no result shown; [ ] = another dose, or the depositor's remark. Unless noted, calls come from the whole dose curve; as a rule, active = well fitted inhibition curve with a large enough effect; inconclusive = small, poorly fitted or top-dose-only effect, or another doubt; inactive = no such curve, though single readings can be large or run the other way. Potency is the fitted concentration of half-maximal effect.

SMILES	Pf growth 96h	NS1 inh	Pf growth 48h	VACV mCherry inh	Vaccinia Venus	HCV inh
NNC(=O)c1cc2ccccc2cc1NS(=O)(=O)c1ccccc1	?	30%	5.9µM*	-3%	-17%	-29%
CC(=O)Nc1cccc2ccc(O)cc12	/	/	/	-21%	-3%	3%
COc1ccc(CCC(=O)Nc2ccc(OC)c(S(=O)(=O)N3CCCCC3)c2)cc1OC	?	/	?	/	/	10µM*
CCOc1cc(/C=C2\CCC/C(=C\c3cc(Cl)c(O)c(OCC)c3)C2=O)cc(Cl)c1O	3.3µM*	-7%	?	-12%	93%	?
CCN1CCN(Cc2ccc(NC(=O)c3cc(NC(=O)c4cncc(-c5cccs5)c4)cc(OC)c3)cc2C(F)(F)F)CC1	?	17%	?	?	?	?
Cc1nn(-c2ccccc2)c2c1N(CCCC(=O)NCc1ccc(N(C)C)cc1)C(=O)CS2	/	/	/	-5%	-3%	/
Cc1ccc(NC(=S)NC(=O)c2ccc(Br)o2)c(C)c1	13µM*	4%	30%	i	-13%	-1%
COc1ccc(C(CCN2CCOCC2)c2c(O)cc(OC)cc2OC)cc1 (stereo not given)	3.3µM*	0%	3.7µM*	i	-12%	3%
CCC1CCCCN1CCCNC(=O)c1nn(C)c2c1CS(=O)(=O)c1ccccc1-2 (stereo not given)	13%	-9%	5%	-9%[7.34 µM]	-3%[7.34 µM]	-25%
COc1ccc(CCNC(=O)c2cc(S(=O)(=O)N3CCC4(CC3)OCCO4)ccc2F)cc1OC	?	/	-13%	i	-5%	11µM*
O=C(NCc1cccs1)c1cccc(N2CCCC2=O)c1	100%	-1%	25%	i	1%	1%
CCOC(=O)c1cc(-c2ccccc2)nc2c1c(C)nn2-c1ccccn1	/	12%	?	/	?	10µM*
CNc1oc(Cc2cccc3ccccc23)nc1C#N	?	-49%	-21%	-7%	-18%	-3%
Cc1csc(SCC(=O)Nc2sc3c(c2C#N)CCC3)n1	32%	-14%	19%	/	-23%	?
COc1cccc(/C=N/n2c(C3CCCCC3)n[nH]c2=S)c1OC	?	0%	?	/	/	-10%
Cc1ccc(CNC(=O)CCS(=O)(=O)c2ccc(Cl)cc2)cc1	13%	3%	-13%	-16%	-7%	16%
CC1Sc2ccc(C(=O)NCc3cccc(C(F)(F)F)c3)cc2NC1=O (stereo not given)	-28%	/	?	/	/	22µM*
Cc1ccc(C)c(NC(=O)C2CC(O)CN2C(=O)Oc2ccccc2)c1 (stereo not given)	13%	15%	22%	-6%	4%	19%
O=S(=O)(c1ccc(-c2csc(-c3cccnc3)n2)cc1)N1CCOCC1	3%	/	?	-5%	-15%	-10%
Clc1cccc(OCCCCN2CCCCC2)c1	?	-15%	-24%	/	/	-5%
COCC(=O)Nc1c(C(=O)Nc2ccc3c(c2)OCCO3)oc2ccccc12	i	/	369%	-10%	-9%	?
COc1ccc(C(=O)CN(Cc2ccccc2)C2=NCCS2)cc1	-17%	-10%	-1%	-12%	-5%	-23%
O=C(O)COc1ccccc1/C=C1\SC(=Nc2ccc(F)cc2)N(c2ccc(F)cc2)C1=O	?	13%	10µM*	/	/	2%
O=C(N/N=C\c1ccccn1)C1c2ccccc2Oc2ccccc21	23%	-5%	?	0%	6%	-5%
Cc1cccc(NC(=S)NC2CCCC2)n1	-14%	-45%	-17%	/	/	?
SMILES	Pf growth 96h	NS1 inh	Pf growth 48h	VACV mCherry inh	Vaccinia Venus	HCV inh
Cc1ccc(NC(=O)Nc2ccc(F)c(Cl)c2)cc1	-6%	-41%	-72%	-29%	-4%	?
N#CCc1nn(-c2ccc(Cl)cc2)c(N)c1C#N	13µM*	6%	-6%	-8%	4%	10%
O=C1CSc2ccc(C(=O)Nc3cccc(S(=O)(=O)Nc4ccc(Br)cc4)c3)cc2N1	-18%	19%	-6%	/	/	10µM*
Cc1ccc(-n2cc(-c3ccccc3)c3c(NN4CCOCC4)ncnc32)cc1	176%	-24%	-26%	?	?	-14%
CN(C)c1ccc(Nc2nc(N)c3ccccc3n2)cc1	8.3µM*	-2%	?	?	-27%	?
CCCCn1c(CN(C)Cc2ccccc2)nc2c1c(=O)n(C)c(=O)n2C	-2%	-18%	13µM*	/	/	11µM*
COc1ccc(NS(=O)(=O)c2ccc3c(c2)OCCO3)cc1OC	?	?	24%	-27%	-6%	6.3µM*
CCc1ccc(NC(=O)C2CCCN(S(=O)(=O)c3cnc[nH]3)C2)cc1 (stereo not given)	?	-11%	-6%	/	/	18%
CCn1c(-c2cc(-c3ccc(C)c(C)c3)nc3ccccc23)n[nH]c1=S	3.7µM*	5%	4.1µM*	/	/	/
O=C(CCCC1=NS(=O)(=O)c2ccccc2N1)N1CCN(c2ccccc2)CC1	205%	-2%	-20%	/	/	2%
CCOC(=O)N1CCN(C(=O)N2CCOCC2)CC1	-7%	9%	3%	-10%	-8%	6%
COc1ccc(NC(=O)CSc2nc3c(sc4ccccc43)c(=O)n2CCCN2CCCC2)cc1	?	10%	13µM*	/	/	2.5µM*
C=CCc1ccc2c(c1)OCO2	/	/	/	-6%	-8%	/
COc1ccc2nc(NC(=O)CCc3ccc(OC)c(OC)c3)sc2c1	12µM*	/	?	-8%	-16%	?
N/C(=N\OC(=O)c1ccc(=O)n(Cc2ccccc2)c1)c1ccccn1	?	-3%	13µM*	-23%	-8%	12%
CC(=O)c1cnc(Nc2nc(C)c3cc(C)c(C)cc3n2)nc1C	13µM*	-3%	2%	/	/	-4%
O=C(Nc1cc(C(F)(F)F)ccc1N1CCCCC1)c1ccco1	37%	-3%	12%	/	-29%	?
CCCOc1ccc(C(=O)Nc2ccc(S(=O)(=O)N3C[C@@H]4C[C@@H](C3)c3cccc(=O)n3C4)cc2)cc1	4.7µM*	/	2.1µM*	?	?	3.2µM*
CC(C)c1ccc(C(=O)Nc2cccc3cccnc23)cc1	/	/	/	2%	11%	/
CC(=O)N1N=C(c2ccc(C)cc2)OC1c1ccc(Br)cc1 (stereo not given)	-13%	4%	73%	-15%	-21%	0%
O=C(N/N=C/c1cccnc1)c1cccc(Cl)c1	26%	-1%	28%	-14%	-18%	3%
Cc1cc(CN2CCN(CC(=O)Nc3cc(C(F)(F)F)ccc3-n3cncn3)CC2)no1	4.1µM*	/	10µM*	17%	-8%	-1%
CCOC(=O)c1cc2c(ccn2C)n1CC(=O)N1CCC(Cc2ccccc2)CC1	?	-48%	10µM*	i	-4%	?
